# In all, about 310,000 compounds went through this assay and about 2,200 (0.71%) showed an effect of 50% or more. Effects have a minus sign here. The sample holds strong results, similar compounds and a random draw of the others, so the mix is not that of the screen.
# Target: human ether-à-go-go-related gene (hERG) potassium channel (human, UniProt Q12809)
# Experiment: primary screen, population patch clamp on CHO cells stably expressing hERG; higher = less effect of the substance
# Method: Briefly, Chinese hamster ovary (CHO) cells stably expressing the hERG channel were dislodged from tissue culture flasks and dispensed into PPC plates. […] During the recording, background leak currents were estimated by a 100 ms step to -80 mV from an initial holding potential of -70 mV and subtracted from the subsequent current measurement. The campaign was conducted in two phases using slight differences in recording protocol. In the first phase, the initial voltage pulse used a 100 ms step to -30 mV from a holding potential of -70 mV, a 2 s conditioning step to +25 mV, and a 2 s test step to -30 mV. During the second phase of the screen, the potential during the conditioning step was raised to +45 mV. In both phases of the campaign, a secondary voltage pulse was applied using the same parameters as the second phase initial pulse. The initial and secondary pulses were applied in the absence of compound, and upon application of 1 μM and 10 μM test concentrations. Small molecule effects on hERG current density were quantified by […].
# Chain of human ether-à-go-go-related gene (hERG) potassium channel (Q12809 whole entry, looked up): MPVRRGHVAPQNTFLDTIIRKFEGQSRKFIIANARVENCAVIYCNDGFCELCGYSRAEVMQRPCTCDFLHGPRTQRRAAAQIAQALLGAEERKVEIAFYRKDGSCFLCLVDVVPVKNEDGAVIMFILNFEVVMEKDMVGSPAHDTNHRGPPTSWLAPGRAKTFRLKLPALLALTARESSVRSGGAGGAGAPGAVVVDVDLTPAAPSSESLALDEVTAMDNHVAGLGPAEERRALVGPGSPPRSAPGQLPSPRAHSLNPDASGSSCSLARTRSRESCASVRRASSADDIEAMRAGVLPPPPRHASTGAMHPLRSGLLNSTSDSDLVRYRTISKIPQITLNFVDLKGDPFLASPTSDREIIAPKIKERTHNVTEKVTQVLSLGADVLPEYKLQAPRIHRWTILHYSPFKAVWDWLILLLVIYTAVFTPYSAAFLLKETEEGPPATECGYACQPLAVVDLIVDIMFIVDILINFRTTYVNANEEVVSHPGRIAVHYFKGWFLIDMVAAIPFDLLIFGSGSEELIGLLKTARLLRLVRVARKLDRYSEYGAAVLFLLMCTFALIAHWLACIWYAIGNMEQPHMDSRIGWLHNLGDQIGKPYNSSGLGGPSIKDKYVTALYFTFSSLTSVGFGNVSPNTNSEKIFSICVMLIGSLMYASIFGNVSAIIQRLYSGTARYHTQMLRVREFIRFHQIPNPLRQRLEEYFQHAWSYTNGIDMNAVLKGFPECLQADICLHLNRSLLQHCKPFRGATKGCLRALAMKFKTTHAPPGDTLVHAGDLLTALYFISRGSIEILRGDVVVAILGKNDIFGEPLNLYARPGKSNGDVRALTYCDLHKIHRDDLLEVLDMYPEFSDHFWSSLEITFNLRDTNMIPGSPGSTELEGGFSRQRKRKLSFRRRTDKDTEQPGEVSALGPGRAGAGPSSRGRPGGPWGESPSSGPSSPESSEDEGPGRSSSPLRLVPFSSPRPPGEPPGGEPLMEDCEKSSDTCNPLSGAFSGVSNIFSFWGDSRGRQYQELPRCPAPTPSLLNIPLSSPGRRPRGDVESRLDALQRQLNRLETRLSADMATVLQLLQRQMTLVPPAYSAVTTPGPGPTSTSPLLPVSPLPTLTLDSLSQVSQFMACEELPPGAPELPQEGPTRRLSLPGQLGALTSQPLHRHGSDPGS
row,Structure (SMILES),"hERG current change (%, negative = inhibition) at 1uM [%]"
1,CSc1nc(-c2ccco2)cc(C(F)(F)F)c1C#N,12
2,CN1CCN(CC(=O)Nc2c(C(=O)c3ccccc3)oc3ccccc23)CC1,-83.2
3,COc1ccc(C)cc1NC(=O)C1CCCN(S(=O)(=O)c2ccc(-n3cnnn3)cc2)C1 (centres unmarked),-71.4
4,COCCn1nnnc1C(c1ccc(OC)c(OC)c1)N1CCN(c2nc3ccccc3s2)CC1 (centres unmarked),2.83
5,CCOc1ccccc1NC(=O)N1CCC(C(=O)c2ccc(F)cc2)CC1,9.5
6,COc1ccc(NC(=O)CN2CCN(c3ccc(F)cc3)CC2)cc1Cl,13.2
7,O=C(CCS(=O)(=O)Cc1ccccc1F)NCCc1ccc(Cl)cc1,5.86
8,COc1ccc(CNC(=O)COC(=O)CC2CC3CCC2C3)cc1OC (centres unmarked),6.66
9,Cc1cc(C)nc(/N=C2\NC(=O)CC3C(=O)NCCN23)n1 (centres unmarked),13.1
10,Br.O=C(CN1C2=NCCN2c2ccccc21)c1ccc(Br)cc1,-28.4
11,COc1ccc(C[C@H]2c3cc(O)c(OC)cc3CC[N+]2(C)[O-])cc1O (some centres unmarked),16.9
12,COCCn1c(SCC(=O)N2CCOCC2)nc2ccccc2c1=O,5.32
13,O=C(CCc1ccc(S(=O)(=O)NCCc2ccccc2)cc1)NCc1ccco1,6
14,Clc1ccc2c(c1)C(c1ccccc1Cl)=NCc1nnc(Br)n1-2.c1ccccc1,2.57
15,COc1ccc(/C=C2\SC(=S)N(CCC(=O)N3CCCCC3)C2=O)cc1,-2.37
16,COCCNc1nc(CSc2ccccc2)nc2sc(C)c(C)c12,11.8
17,Fc1ccc(N2Cc3ccsc3C=N2)cc1,9.09
18,Br.O=C(CN1CCCCC1)c1ccc(OC(F)F)cc1,-63.4
19,CC1CC(C)CN(CCCNC(=O)Cn2cccc2C(=O)c2ccccc2)C1 (centres unmarked),-25
20,Cc1cc(=S)[nH]c2c(C)cccc12,15.9
21,CN(C)c1ccc(NC(=O)CN2CCN(c3ccc(F)cc3)CC2)cc1,-3.53
22,O=C1NC(=O)C(CCc2ccncc2)(CCc2ccncc2)C(=O)N1CCc1ccccc1,-23.1
23,CSc1ccc(CN2CCC(C(=O)NCc3ccc(C)cc3)CC2)cc1.O=C(O)C(=O)O,-76.1
24,CC(=O)Nc1ccc(Oc2sc(C(=O)c3ccccc3)c(N)c2C#N)cc1,9.56

row,Structure (SMILES),"hERG current change (%, negative = inhibition) at 1uM [%]"
1,CC(=O)N1CCN(CCN=CC2=C(O)CC(c3ccco3)CC2=O)CC1 (centres unmarked),2.39
2,COC(=O)c1sccc1-n1cccc1C(=O)C(=O)N1CCOCC1,-87.6
3,O=C(Nc1ccnn1C1CCN(C2CCC2)CC1)c1ccccc1,16.6
4,O=S(=O)(c1ccc(=S)[nH]c1)N1CCCCC1,16.8
5,O=C(N/C(=C\c1ccco1)C(=O)N1CCCC1)c1ccccc1,14.4
6,O=C(CCc1nc2ccccc2c(=O)[nH]1)N1CCN(C/C=C/c2ccccc2)CC1,-12.3
7,COc1ccc(NC(=S)N(CCCN2CCC(C)CC2)Cc2cccs2)cc1,-47.5
8,COc1ccc(NC(=O)NCCN2CCN(c3cc(OC)ccc3OC)CC2)cc1,13.5
9,Fc1ccc(-c2nc3c(-c4ccc(F)cc4)cnn3cc2CCN2CCOCC2)cc1,-3.19
10,O=C(c1ccc([N+](=O)[O-])cc1)N1CCN(c2ncc(Br)cn2)CC1,-11.3
11,N#Cc1ccc(CN2CCN(C(=O)CC(NC(=O)c3ccccc3)c3ccccc3)CC2)cc1 (centres unmarked),-84.7
12,COc1ccc(C[C@@H]2CN3C(=NC[C@@H]3Cc3ccc(O)cc3)N2C[C@H](C)NC(=O)CCC2CCCCC2)cc1,-64.6
13,CCOC(=O)C1=NN(c2ccc(C)cc2)C2(S1)SC(C(C)=O)=C(C)N2c1ccccc1 (centres unmarked),8.85
14,CCCCNC(=O)/C=C/c1cccs1,24.3
15,COc1ccc(-c2[nH]ncc2CN2CCN(c3ccc(F)cc3)CC2)cc1,-4.53
16,CCOC(=O)C(O)(CC(=O)Nc1ccc(Cl)cc1Cl)C(F)(F)F (centres unmarked),6.91
17,CCOc1ccc(OCCCC(=O)ON=C(N)c2ccccc2C)cc1,2.24
18,CC(C(=O)N1CCN(c2ccc([N+](=O)[O-])cc2)CC1)N1C(=O)C2CC=CCC2C1=O (centres unmarked),-50.2
19,Cc1ccc(C)c(OCCC(=O)NNC(=O)c2ccccc2)c1,10.8
20,CCN1CCN(CCCNC(=O)CCC(=O)N2CCOc3ccc(Cl)cc32)CC1,6.48
21,COCCCNC(=S)N1CCN(c2ccccc2)CC1,18.3
22,O=C1c2ccccc2C(=O)N1CCSc1nnc(-c2ccco2)n1Cc1ccccc1,-51.1
23,Cc1ccc(S(=O)(=O)CCC(=O)N2CCN(c3ccc([N+](=O)[O-])cc3)CC2)cc1,-49.9
24,Cc1ccc(S(=O)(=O)c2cc3c(=O)n4cccc(C)c4nc3n(C3CCCCC3)c2=N)cc1,8.4

row,Structure (SMILES),"hERG current change (%, negative = inhibition) at 1uM [%]"
1,CC(=O)N1CCN(c2ccc([N+](=O)[O-])cc2)CC1,-26
2,COc1cc2c(cc1OC)C1Cc3ccc(OC)c(OC)c3C[N+]1([O-])CC2 (centres unmarked),14.1
3,NNc1nnc2c3cc(F)ccc3n(Cc3ccccc3)c2n1,2.58
4,OCC1(CCOc2ccccc2)CCN(Cc2ccccc2C(F)(F)F)CC1,3.9
5,COc1ccc(NC(=O)CN2CCCN(S(=O)(=O)c3ccc(F)cc3)CC2)c(OC)c1,-8.18
6,O=C(CCN1CCN(C/C=C/c2ccccc2)CC1)Nc1cccc(F)c1,-62.6
7,C=CCN1N=C(c2ccc(Cl)s2)CSC1=O,22.3
8,CC1CC(C)CN(CC(=O)c2cccs2)C1 (centres unmarked),-7.65
9,CCOC(=O)N1CCC(NC(=O)c2cnn3cccnc23)CC1,-4.76
10,CCOC(=O)C1(Cc2cccc(OC)c2)CCN(Cc2cc(OC)ccc2OC)CC1,-7.48
11,Cc1ccc(NC(=S)NCCc2ccc(Cl)cc2)c(C)c1,12.4
12,O=[N+]([O-])c1ccc(CN2CCN(Cc3c[nH]c4ccccc34)CC2)cc1,-73.7
13,Cc1cc(Cl)c2oc(C(=O)N3CCN(c4ccncc4)CC3)c(C)c2c1,-83.6
14,CN1CCC(=NNC(=O)CN(c2cccc(Br)c2)S(C)(=O)=O)CC1,1.22
15,CCCc1cc(=O)oc2cc(C)cc(OCC(=O)NCc3ccncc3)c12,-48
16,N=c1c(S(=O)(=O)c2ccc(Cl)cc2)cc2c(=O)n3ccccc3nc2n1C1CCCC1,13.9
17,CCOC(=O)N1CCN(C(=O)/C(=C/c2ccc(Br)cc2)NC(=O)c2ccc(OC)cc2)CC1,-81.5
18,COc1ccc(C(=O)NCCc2ccccc2F)cc1OC1CCN(C(C)=O)CC1,12.5
19,CC1CCCCN1C(=O)CN1CCC(c2nc3ccc(Cl)cc3[nH]2)CC1 (centres unmarked),1.51
20,O=C(N/C(=C\c1ccc([N+](=O)[O-])cc1)C(=O)N1CCCCC1)c1ccc(Br)o1,-53.4
21,CCC(=O)Nc1ccc(N2CCOCC2)c(S(=O)(=O)Nc2ccc(Cl)cc2)c1,11.9
22,COc1ccc(C(=O)C(Sc2nnc(C)c(=O)[nH]2)c2ccc(OC)cc2)cc1 (centres unmarked),1.35
23,CCCCOc1ccc(NC(=O)CN2CCN(Cc3ccccc3)CC2)cc1,1.72
24,COc1ccc(CN(C(=O)CN2C(=O)c3ccccc3S2(=O)=O)C(C(=O)NCC2CCCO2)c2ccco2)cc1 (centres unmarked),-2.31

row,Structure (SMILES),"hERG current change (%, negative = inhibition) at 1uM [%]"
1,O=C(COC(=O)c1cc[n+]([O-])cc1)Nc1cc([N+](=O)[O-])ccc1Cl,13.7
2,O=C(CN1CCN(Cc2ccc(Cl)cc2)C1=O)NCCCN1CCOCC1,4.56
3,COc1ccc(NS(=O)(=O)NC(=O)c2c[nH]c3ccccc23)cc1,9.58
4,N#Cc1ccc(NC(=O)c2cc(S(=O)(=O)N3CCOCC3)ccc2N2CCCC2)cc1,-58.9
5,CCN(CC)CCNC(C(=O)Nc1ccc([N+](=O)[O-])cc1Br)c1ccccc1 (centres unmarked),-86.5
6,CCCCN(C)C(=O)c1nc2ccccn2c1CN1CCN(C/C=C/c2ccccc2)CC1,-80.8
7,O=C(NO)c1ccc(C(=O)N(C2CCCCC2)C2CCCCC2)cc1,3.06
8,COc1ccc(S(=O)(=O)N(C)C)cc1NC(=O)CCCSc1ccccc1,-5.8
9,COCCn1c(C)cc(C(=O)CSc2nnnn2C2CCCC2)c1C,-58.4
10,O=C(OCn1nnc2ccccc2c1=O)c1cccc(S(=O)(=O)N2CCOCC2)c1,12.9
11,Cc1cc(C)cc(Nc2nc3c(S(=O)(=O)c4ccccc4)nnn3c3ccccc23)c1,11.3
12,COc1ccc(NC(=S)Nc2ccc(OC)cc2OC)c(OC)c1,17.8
13,COC(=O)c1cc(C(=O)OC)cc(N2C(=O)CC(NNC(=O)c3ccccc3Br)C2=O)c1 (centres unmarked),4.08
14,CCc1ccc(C(=O)c2cnc3ccc(OC)cc3c2N2CCN(CC)CC2)cc1,-46.6
15,CCOC(=O)C1CCN(C(=O)c2cc3c(C)cc(C)cc3[nH]2)CC1,12
16,CCOC(=O)Cc1[nH]nc2c1C(c1cc(OC)ccc1OC)C(C#N)=C(N)O2 (centres unmarked),14.9
17,CC(=O)N=c1c(C#N)cc2c(=O)n3ccccc3nc2n1CCCOC(C)C,8.03
18,O=[N+]([O-])c1ccc(N2CCN(C(=S)Nc3ccccc3)CC2)cc1,5.2
19,COC(=O)c1cc(Cl)cc(Cl)c1OS(=O)(=O)N(C)C,1.43
20,O=C(CN1CCN(CCO)CC1)Nc1ccc(Cl)cc1C(=O)c1ccccc1,-80.7
21,O=C(CN1CCN(C(=O)c2ccccc2F)CC1)Nc1ccc(Br)cc1,-56.5
22,Clc1ccc(CSc2nnc(-c3cccnc3)n2Cc2ccco2)c(Cl)c1,-42.3
23,O=C(Nc1ccccc1)C1=C[C@H](c2ccccc2)C[C@H](OCCCCO)O1,12.7

# Reference: publication PMC4336329 (PLoS ONE, 2015)
